A number with no mark means an inactive call. Results filed as inconclusive are left out. Active and inactive are the calls of the source. Unless noted, calls come from the whole dose curve; as a rule, active = well fitted curve in the direction sought with a large enough effect; inconclusive = small, poorly fitted or top-dose-only effect, or another doubt; inactive = no such curve, though single readings can be large; an effect the other way counts as inactive or inconclusive.

The target in test [1] is Mitogen-activated protein kinase 10 (Mus musculus) (UniProt Q61831). The test is described as follows: JNK3 AlphaScreen Assay (AID 530; active = well fitted curve in either direction with a large enough effect, not every such curve was filed as active;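 note: kinase came from lysate of stimulated human HepG2 cells; signal reports phosphorylation of biotinylated GST-cJun 1-79 at Ser73 with 10 µM ATP; % is set by controls: 0 for no effect and ±100 for the full control effect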). In a few lines: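 Room-temperature AlphaScreen kinase assay; pre-activated HepG2 lysate as JNK3 source, biotin-GST-cJun(1-79) substrate, 10 uM ATP, compound 15 min preincubation.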
The nature of test [2]: Cell Viability - N2a (AID 540).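 Note: cells exposed to compound for 40 h at 37 °C; plate controls were DMSO alone for no effect and tamoxifen control for full effect; nearly all actives have a fitted effect of over 45% in size.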 The method in brief: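 First, 1500 N2a cells per well incubate 5 hr at 37 °C; next, compounds are added and incubated 40 hr at 37 °C; finally CellTiter-Glo is added and luminescence read after 20 min, with AC50 derived by Hill modeling.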
The nature of test [3]: Cell Viability - NIH 3T3 (AID 541).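 Note: cells exposed to compound for 40 hours; plate controls were DMSO alone for no effect and tamoxifen positive control for full effect; nearly all actives have a fitted effect of over 25% in size.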 The method in brief:
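AC50 values reflect concentration-dependent loss of intracellular ATP in NIH 3T3 cells after 40 hr treatment in complete culture medium, quantified by luciferase-based luminescence.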

Test [4] in a line: Cell Viability - HUV-EC-C (AID 542).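 Note: cells exposed to compound for 40 hours; % is set by controls: 0 for no effect and ±100 for the full control effect; nearly all actives have a fitted effect of over 35% in size.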 The method in brief:
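Decrease in cellular ATP, quantified by luciferase luminescence, reflects toxicity in normal human vascular endothelial HUV-EC-C cells given compound for 40 hr in complete culture medium. Values are AC50s from concentration-response curves.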

Test [5] is described as follows: Cell Viability - H-4-II-E (AID 543).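 Note: cells exposed to compound for 40 hours; % is set by controls: 0 for no effect and ±100 for the full control effect; nearly all actives have a fitted effect of over 35% in size.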 In a few lines:
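Here, cytotoxicity is measured in the rat hepatoma line H-4-II-E as loss of intracellular ATP after 40 hr compound treatment, detected by luciferase luminescence.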

Test [6] is described as follows: Cell Viability - SH-SY5Y (AID 544).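 Note: cells exposed to compound for 40 hours; 0% = DMSO alone and -100% = 100 µM tamoxifen; nearly all actives have a fitted effect of over 55% in size.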 The settings on record: SH-SY5Y neuroblastoma cell viability; at 92.2 µM (top of the series). In a few lines:
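Cytotoxicity is scored as a concentration-dependent fall in intracellular ATP in human SH-SY5Y cells treated 40 hr in complete culture medium. Potency is expressed as AC50 from a Hill equation fit.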

Test [7] is described as follows: Cell Viability - Renal Proximal Tubule (AID 545).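 Note: cells exposed to compound for 40 hours; 0% = DMSO only and -100% = 100 µM tamoxifen; nearly all actives have a fitted effect of over 40% in size.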 The method in brief: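 Luminescent ATP signal (CellTiter-Glo) served as the viability read-out after 40 hr compound exposure of freshly isolated rat proximal tubule cells at 37 °C. Concentration-dependent ATP loss was fitted with the Hill equation to give AC50.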
Test [8] can be described thus: Cell Viability - Mesenchymal (AID 546).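 Note: cells exposed to compound for 40 hours before reading; 0% = DMSO only and -100% = 100 µM tamoxifen.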 In a few lines:
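AC50 values reflect the drop in intracellular ATP in a human kidney mesenchymal line derived from normal glomeruli. Treatment lasts 40 hr at 37 °C in complete medium, and the signal comes from CellTiter-Glo luminescence.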

Test [9] deals with Glucocorticoid receptor (Homo sapiens) (UniProt P04150). The test is described as follows: GR-GFP Redistribution (AID 450;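 active = compounds whose dose series gives a full or clear partial fitted curve of increased nuclear translocation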; note: potency is the fitted concentration of half-maximal effect). The note with it: U2OS GR-GFP nuclear translocation, laser cytometry, 2 h.
Sequence of Glucocorticoid receptor (Homo sapiens) (P04150 whole entry, looked up): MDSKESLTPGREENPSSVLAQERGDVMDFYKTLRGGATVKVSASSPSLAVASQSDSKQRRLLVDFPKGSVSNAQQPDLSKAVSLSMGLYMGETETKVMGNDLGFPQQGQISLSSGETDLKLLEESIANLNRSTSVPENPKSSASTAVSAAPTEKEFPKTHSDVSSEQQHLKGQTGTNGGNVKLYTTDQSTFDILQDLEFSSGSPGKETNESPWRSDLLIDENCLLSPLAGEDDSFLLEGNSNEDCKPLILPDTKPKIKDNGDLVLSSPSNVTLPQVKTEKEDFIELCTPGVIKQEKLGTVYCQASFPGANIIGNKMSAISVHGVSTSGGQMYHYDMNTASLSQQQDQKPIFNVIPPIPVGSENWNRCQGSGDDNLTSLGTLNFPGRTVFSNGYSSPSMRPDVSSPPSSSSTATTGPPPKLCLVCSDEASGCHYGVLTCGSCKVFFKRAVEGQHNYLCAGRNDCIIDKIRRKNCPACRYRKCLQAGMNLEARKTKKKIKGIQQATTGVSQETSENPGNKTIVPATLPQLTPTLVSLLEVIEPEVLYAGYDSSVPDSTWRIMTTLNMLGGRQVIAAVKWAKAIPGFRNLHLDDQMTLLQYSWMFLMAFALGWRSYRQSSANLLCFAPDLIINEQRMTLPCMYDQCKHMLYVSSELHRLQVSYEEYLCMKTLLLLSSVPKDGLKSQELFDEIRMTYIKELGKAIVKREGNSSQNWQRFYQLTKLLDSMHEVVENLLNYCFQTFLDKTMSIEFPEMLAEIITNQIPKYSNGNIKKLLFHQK

In the case of `CC(=O)OCC(COC(C)=O)OC(C)=O`, the compound was called inactive in [1], in test [2], in test [3], in test [4], in test [5] and in test [7]. The result in [8] was inactive. Moreover, the viability change, negative = cytotoxic in [6] is 13.4%.
For the compound `O=C(c1ccccc1)C(O)c1ccccc1` (centres undefined), the result in [1], in test [2], in [3], in [4], in test [5] and in [7] was inactive. Moreover, in test [8], the call was inactive. In test [6], the viability change, negative = cytotoxic was -3.66%.
With `Cc1cc(C)nc(NS(=O)(=O)c2ccc(N)cc2)n1`, in test [9], the Potency is more than 20.6 µM. Moreover, the outcome in test [1], in test [2], in test [3], in [4], in test [5] and in test [7] was inactive. Also, the call in test [8] was inactive. Also, in [6], the viability change, negative = cytotoxic was -0.461%.
For `CCS(=O)(=O)CCn1c([N+](=O)[O-])cnc1C`, in test [1], the result was inactive.
In the case of `CCCC(O)C(CC)CO` (centres undefined), the result in test [1], in test [2], in test [3], in [4], in test [5] and in [7] was inactive. Further, the compound was called inactive in [8]. Further, the viability change, negative = cytotoxic in test [6] was -7.87%.
Take `FC(F)(F)C(Cl)Br` (centres undefined): the compound was classed as inactive in [1], in test [2], in test [3], in [4], in [5] and in test [7]. In addition, the compound was called inactive in test [8]. Besides, the viability change, negative = cytotoxic in [6] is -0.71%.
For `C=CCNC(N)=S`, the compound was called inactive in test [1], in test [2], in test [3], in test [4], in test [5] and in test [7]. For the same compound, in test [8], the compound was classed as inactive. In addition, the viability change, negative = cytotoxic in test [6] was -6.07%.
In the case of `CCCCC1(COC(=O)CCC(=O)O)C(=O)N(c2ccccc2)N(c2ccccc2)C1=O`, in [1], the outcome was inactive.
Take `Cc1cc(=O)[nH]c(=S)[nH]1`: the result in test [1], in test [2], in test [3], in [4], in test [5] and in [7] was inactive. The call in test [8] was inactive. Besides, the viability change, negative = cytotoxic in test [6] is -4.62%.
Turning to `Cc1c(NC(=O)c2cccnc2)c(=O)n(-c2ccccc2)n1C`, in [9], the Potency is more than 20.6 µM. Moreover, the call in test [1] was inactive.
For `Cc1ncc(CO)c(CN)c1O`, the compound was classed as inactive in test [1].
For the compound `O=C1c2cccc(O)c2C(=O)c2c(O)cccc21`, the compound was classed as inactive in [2], in test [4], in [5], in test [7] and in [8].
Consider `Cn1c(=O)c2c(ncn2CCO)n(C)c1=O`, for which the call in [1] was inactive.
With `COc1ccc(O)cc1`, the compound was classed as inactive in test [1], in test [4], in test [5], in test [7] and in test [8]. In addition, the viability change, negative = cytotoxic in test [6] is 4.2%.
`CC(=O)Nc1ccc(C(=O)O)cc1`: the compound was called inactive in test [1], in test [2], in [3], in test [4], in test [5] and in test [7]. In addition, in test [8], the compound was called inactive. In test [6], the viability change, negative = cytotoxic was -7.67%.
For the compound `CCCCCC(N)=O`, the result in [1], in test [2], in test [3], in test [4], in test [5] and in test [7] was inactive. Also, the call in test [8] was inactive. Besides, the viability change, negative = cytotoxic in [6] is -5.16%.
`Nc1ccc(S(=O)(=O)c2ccc(N)cc2)cc1`: the compound was classed as inactive in test [1], in [2], in test [4], in test [5], in [7] and in test [8]. Besides, in test [6], the viability change, negative = cytotoxic was -10.9%.
As to `CC(=O)Nc1cccc(O)c1`, the outcome in [1], in [2], in [3], in [4], in [5] and in test [7] was inactive. Besides, the call in test [8] was inactive. The viability change, negative = cytotoxic in test [6] is 15.1%.
`O=C1C(c2[nH]c3ccccc3c2O)=Nc2ccccc21`: the result in test [2], in test [4], in [5], in test [7] and in test [8] was inactive. For the same compound, in [6], the viability change, negative = cytotoxic was -102% (active).
Turning to `CC(=O)NS(=O)(=O)c1ccc(N)cc1`, the Potency in [9] was more than 20.6 µM. Moreover, the result in test [1], in test [2], in test [3], in [4], in [5] and in [7] was inactive. For the same compound, the call in test [8] was inactive. In addition, the viability change, negative = cytotoxic in test [6] is -13.1%.
As for `CC[N+](CC)(CC(=O)Nc1c(C)cccc1C)Cc1ccccc1`, the outcome in test [1] was inactive.
Consider `O=C(O)CCCCC1CCSS1` (centres undefined), for which the call in [1], in test [2], in test [3], in test [4], in test [5] and in test [7] was inactive. Moreover, the call in [8] was inactive. The viability change, negative = cytotoxic in [6] was -17.1%.
With `O=S1(=O)OC(c2ccc(O)cc2)(c2ccc(O)cc2)c2ccccc21`, in test [1], the compound was classed as inactive.
The same measure, in the same setting: then `CC(=O)N[C@@H](CC(C)C)C(=O)O`, with “inactive”; and `CC[N+](C)(CC)CCOC(=O)C1c2ccccc2Oc2ccccc21`, with “inactive”.
For `CCCCOC(=O)c1ccc(N)cc1`, the Potency in test [9] was more than 20.6 µM. Also, the call in [1], in [2], in test [3], in [4], in test [5] and in test [7] was inactive. Further, the result in test [8] was inactive. Further, the viability change, negative = cytotoxic in [6] is -11.2%.
As for `NCc1ccc(S(N)(=O)=O)cc1`, in test [1], the outcome was inactive.
With `CCN(CC)C(=O)c1cccc(C)c1`, the call in [1], in [2], in test [4], in test [5], in test [7] and in test [8] was inactive. The viability change, negative = cytotoxic in test [6] is -22.4%.
`CCCCCCCC(=O)OCC(COC(=O)CCCCCCC)OC(=O)CCCCCCC`: the result in test [1], in test [2], in test [3], in [4], in test [5] and in test [7] was inactive. Also, in test [8], the call was inactive. Also, the viability change, negative = cytotoxic in test [6] was -12.2%.
Consider `Cc1c(N(C)C)c(=O)n(-c2ccccc2)n1C`, for which the Potency in [9] is more than 20.6 µM. Moreover, the compound was classed as inactive in test [1], in test [2], in [3], in test [4], in [5] and in test [7]. Besides, the call in test [8] was inactive. Also, the viability change, negative = cytotoxic in test [6] is -14.6%.
In the case of `CC(=O)Nc1ccccc1`, the outcome in test [1], in [2], in [3], in [4], in [5] and in test [7] was inactive. Besides, in test [8], the call was inactive. Also, the viability change, negative = cytotoxic in test [6] is -26.9%.
In the case of `O=C(O)COC(=O)Cc1ccccc1Nc1c(Cl)cccc1Cl`, the compound was called inactive in test [1].
For `O=C(Cn1ccnc1[N+](=O)[O-])NCCO`, in test [1], the outcome was inactive.
For `CC1CC(OC(=O)c2ccccc2O)CC(C)(C)C1` (centres undefined), the result in test [1], in test [2], in test [3], in [4], in test [5] and in test [7] was inactive. Also, in [8], the compound was called inactive. Also, in test [6], the viability change, negative = cytotoxic was -0.877%.

These data come from PubChem BioAssay (NCATS).
